# High-throughput results from PubChem.
# Only some compounds are listed: those with a hit (about 21% of all), similar ones and a draw of the others.
# HCV inh: inhibitors of hepatitis C virus infection | Huh7.5.1 HCVcc-Cre infection, luciferase reporter, 44 h | Potency, µM (doses to about 41.8 µM), without a hit: at the highest dose activity change, negative = inhibition, hits mostly inhibitors | 340,000 compounds, 3.4% hits | AID 651820; also: potency is read from the fitted curve at half-maximal effect; % is scaled to controls: 0 for no effect and ±100 for the full control effect
#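 Cells (1,000/well) were plated 4 h before compound, then infected with HCVcc-Cre virus (~0.5 moi). After 44 h further culture, infection was read as luciferase luminescence following a 15 min substrate incubation at room temperature.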
# CHX counter: affects cycloheximide protein synthesis inhibition readout, counter-screen; cell reporter, cycloheximide protein synthesis inhibition counterscreen; AID 2314; 300,000 compounds, 12% hits; max response, %; in the data active = max response mostly above about 13%, no sharp cut-off; inactive = mostly below about 14%; also: read at 38.3 µM for the half of the compounds with a filed dose; 0% is about no effect
# AMA1-RON2 inh: disrupts binding of P. falciparum AMA1 to RON2 | AlphaScreen AMA1-biotinylated RON2 peptide binding | Potency, µM (highest dose often 58.2 µM), for inactives: at the highest dose activity change, negative = inhibition, most hits filed as inhibitors | 360,000 compounds, 0.2% hits;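 also: potency is read from the fitted curve at half-maximal effect; 0% = vehicle wells and -100% = peptide control; nearly all actives have a fitted effect of over 45% in size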
#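 AMA1 (3D7) with his tag at 25 nM final met compounds first, then biotinylated RON2 peptide at 25 nM; detection used donor plus acceptor beads, 10 µg/mL apiece, read by AlphaScreen after 30 min at room temperature.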
# Shiga inhibitor: blocks Shiga toxin action in Vero cells; inhibition, % at 38.7 µM; 290,000 compounds, 9.2% hits; AID 2315; Vero cells, Shiga toxin protein synthesis inhibition reporter; in the data active = inhibition mostly above about 28%, no sharp cut-off; inactive = mostly below about 43%; also: 0% is about no effect
# Pf growth 48h: P. falciparum growth inhibition at 48 hours (one generation) | P. falciparum luciferase growth in erythrocytes, 48 h | Potency, µM (titrated, usually from 28.7 µM), for inactives: top-dose activity change, negative = inhibition, hits mostly inhibitors | 310,000 compounds, 5.9% hits; also: potency is read from the fitted curve at half-maximal effect; % is scaled to controls: 0 for no effect and ±100 for the full control effect
#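 Luminescence readout; reporter = integrated firefly luciferase in P. falciparum. RBC culture at 2% hematocrit, 0.1% parasitemia final, 37 C/5% CO2; decreased signal taken as growth inhibition.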
# Pf growth 96h: inhibits malaria parasite growth, 96 h; P. falciparum luciferase reporter growth, 96 h; Potency, µM (series often up to 28.7 µM), without a hit: top-dose activity change, negative = inhibition, actives largely listed as inhibitors; 320,000 compounds, 6.9% hits; AID 504834; also: potency is read from the fitted curve at half-maximal effect; % is scaled to controls: 0 for no effect and ±100 for the full control effect
#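 Compounds incubated with erythrocytes infected by luciferase-expressing P. falciparum (2% hematocrit, 0.05% parasitemia final) for 96 hours, 37 C in 5% CO2. Growth inhibition scored as decreased luciferase luminescence.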
# * marks the source's active call; other numbers are inactive results; ? = inconclusive; . = not tested or not shown; + = active, no number; [ ] = another dose, or the depositor's remark. Unless noted, calls follow the shape of the dose curve; as a rule, active = well fitted curve in the direction sought with a large enough effect; inconclusive = small, poorly fitted or top-dose-only effect, or another doubt; inactive = no such curve, though single readings can be large; an effect the other way counts as inactive or inconclusive.
SMILES,HCV inh,CHX counter,AMA1-RON2 inh,Shiga inhibitor,Pf growth 48h,Pf growth 96h
O=C(Nc1nc(-c2nc3ccccc3s2)cs1)c1ccco1,14%,30*,-13%,66*,100%,84%
COC(=O)C1=C(C)N(Cc2ccccc2)C(=NCCc2ccccn2)N[C@H]1c1cccc(F)c1,50%,-3,89%,-7,12µM*,8.3µM*
C/C(=N\NC(=O)C1CC1)c1ccc(Cl)cc1,8%,-3,-7%,-3,?,5.2µM*
COc1cc(Cl)ccc1NC(=O)COc1ccccc1C(=O)N1CCN(c2ccc(O)cc2)CC1,-9%,-4,-7%,29,5.9µM*,?
CSc1ccc(C(=O)C2CCCN(Cc3cccn3-c3cccnc3)C2)cc1 (stereo not drawn),14µM*,-2,-24%,-7,10µM*,11%
COCCN(C(=O)CSc1ccc2c(c1)OCCO2)c1c(N)n(CC(C)C)c(=O)[nH]c1=O,0%,.,15%,.,.,.
CCOc1cc(N2CCOCC2)c(OCC)cc1NC(=O)Cc1cccc2ccccc12,14µM*,-2,-16%,-5,.,?
CCOc1ccccc1NC(=O)c1ccoc1C,6.3µM*,-6,14%,-15,-8%,.
CCC1CCCCN1S(=O)(=O)c1ccc(NC(=O)C2CC(=O)N(C(C)(C)C)C2)cc1 (stereo not drawn),4%,.,11%,.,.,.
CCCCNC(=O)C[C@@H]1C[C@@]2(C(=O)OC)CCCCC=C2N(Cc2ccc(Cl)cc2Cl)C1=O,.,.,-3%,.,.,.
CSc1ccc2nnc(-c3cccc(F)c3)n2n1,?,-2,-1%,-9,-3%,?
CN1CCN(C(c2ccc(Br)cc2)c2cc(Cl)c3cccnc3c2O)CC1 (stereo not drawn),7.9µM*,-8,-58%,3,12µM*,7.4µM*
CC(=O)c1ccc(NC(=S)NN2C(C)CCCC2C)cc1 (stereo not drawn),13%,-4,38%,-27,2%,-3%
CCCC(c1nnnn1Cc1cccs1)N1CCN(C)CC1 (stereo not drawn),?,7,14%,5,-13%,21%
COc1cc2c(cc1OC)CN(c1ccc([N+](=O)[O-])c(C(F)(F)F)c1)CC2,?,-3,-19%,-6,?,?
CCCNC(=O)C1(C)CCCN(C(=O)c2ccc3ccccc3c2)C1 (stereo not drawn),.,.,-1%,.,.,.
CCc1ccc(C(c2c(C)nn(-c3ccccc3)c2N)c2c(C)nn(-c3ccccc3)c2N)cc1,?,2,?,-4,8.3µM*,?
Cc1cccc(NC(=O)CSCC(=O)Nc2cc(C(F)(F)F)ccc2N2CCOCC2)c1,.,.,-12%,.,.,.
Nc1cccnc1Oc1ccc(F)cc1F,16%,1,-13%,-3,?,30%
Cc1ccc(C(=O)N/C(=C\c2ccc3c(c2)OCO3)C(=O)Nc2ccc(C(=O)O)cc2)cc1,8%,14,12%,39*,27%,?
O=C(OCCN1CCCC1)C1(c2ccccc2)CCCC1,?,-1,-10%,-11,1%,0.74µM*
CCC(=NCc1ccco1)c1c(C(F)(F)F)[nH]n(-c2nc3ccccc3s2)c1=O,3%,45*,6%,52*,.,72%
Cc1ccc(OCCNC(=O)C(C)SCC(=O)Nc2ccc(F)cc2)cc1 (stereo not drawn),15%,.,-4%,.,.,.
COc1cc(C(=O)NCC2CCCO2)ccc1OCc1c(C)noc1C (stereo not drawn),-11%,-5,3%,-18,-6%,.
Cc1ncc(CN2CCC(C(=O)Nc3ccc(-n4cccn4)cc3)CC2)s1,-14%,1,6%,-8,1µM*,9%
SMILES,HCV inh,CHX counter,AMA1-RON2 inh,Shiga inhibitor,Pf growth 48h,Pf growth 96h
CC(CNC(=O)c1cc(COc2ccc3ncccc3c2)on1)c1ccccc1 (stereo not drawn),?,-1,0%,-4,?,-2%
O=C(Cc1ccccc1)NCC1CCCO1 (stereo not drawn),19%,-2,0%,-12,.,-36%
COc1ccc(S(=O)(=O)N2CCCCC2)cc1NS(=O)(=O)c1ccccc1,26%,.,-5%,.,.,.
CCN(CC)S(=O)(=O)c1cc(NC(=O)Cn2ncc(Cl)c(Cl)c2=O)ccc1C,?,32*,2%,-12,?,-25%
O=C(Cc1ccc(-n2c(=O)c3ccccc3n(Cc3ccc(F)cc3)c2=O)cc1)NCC1CCCO1 (stereo not drawn),0%,1,6%,-10,?,-20%
Cc1cccc(/N=C/c2nc(-c3ccccc3Br)oc2O)n1,0%,21*,-5%,32,?,?
CC(C)C(=O)Nc1ccc(NC(=O)c2cccnc2)cn1,1%,8,0%,30,53%,122%
CN=C(Nc1ccc(Cl)cc1)c1ccc(C(F)(F)F)cc1,20%,15*,9%,27,45%,82%
COc1ccc(/C=C2\SC(=O)N(CCn3cnnn3)C2=O)cc1,1%,37*,17%,83*,365%,24%
CS(=O)(=O)N(CC(=O)O)Cc1cccc(CN(CC(=O)O)S(C)(=O)=O)c1,14%,2,0%,-9,2%,?
Cc1c(O)cnc2nn(-c3ccccc3)c(=N)n12,.,.,2%,.,.,.
Cc1cc(/C=C(\C#N)C(=O)Nc2ccc(Cl)cc2)c(C)n1-c1ccc(N2CCOCC2)c([N+](=O)[O-])c1,?,-4,0%,-3,12µM*,7.4µM*
COc1ccccc1/C=N/OCc1ccc(C#N)cc1,18%,5,47%,28,11%,40%
CCN(C(=O)/C=C/c1ccc(OC)cc1)C1CCCCC1,?,12*,0%,16,1%,?
COC(=O)[C@@]12CCCCN1[C@H](c1ccc(-c3ccc(OC)cc3)c(OC)c1)[C@@H]1C(=O)N(C)C(=O)[C@@H]12,?,.,4%,.,9.3µM*,7.4µM*
C#CCOCCOCCOCCNc1nc(N2CCN(C(=O)[C@H](CC(N)=O)n3cc(C(N)[C@H](C)CC)nn3)CC2)nc(N2CCN(C(=O)[C@H](CC(N)=O)n3cc(C(N)[C@@H](C)CC)nn3)CC2)n1 (stereo partly drawn),21%,.,-23%,.,.,.
Cc1cc(C)nc(SCc2cn3ccccc3n2)n1,10%,22*,-6%,27,21%,-4%
